# The list is not random: actives were taken first. Their share in the collection is about 1.2%.
# RGS16-Gao HTS: regulators of human RGS16-Galphao interaction; O15492+P09471; AID 1441; 0.38% of 220,000 active; binding response (% of control), % at 10 µM; bead-based flow cytometry RGS16-Galphao binding, fluorescence; actives lie on both sides;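 also: Galphao activated by GDP with aluminum fluoride before binding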
# RGS7-Gao reg: regulators of human RGS7-Galphao interaction. AID 1439. P09471. 0.35% of 220,000 active. Multiplexed bead flow cytometry, RGS7-Galphao binding; actives lie on both sides. binding response (% of control), % at 10 µM; in the data active = binding response below about 49% or above about 150%; inconclusive = no clear call, values can overlap the other calls; inactive = in between;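 also: fluorescent Galphao held in activated GDP-AlF4 state binding bead-coupled RGS7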
# Target sequence (P09471 whole entry, looked up): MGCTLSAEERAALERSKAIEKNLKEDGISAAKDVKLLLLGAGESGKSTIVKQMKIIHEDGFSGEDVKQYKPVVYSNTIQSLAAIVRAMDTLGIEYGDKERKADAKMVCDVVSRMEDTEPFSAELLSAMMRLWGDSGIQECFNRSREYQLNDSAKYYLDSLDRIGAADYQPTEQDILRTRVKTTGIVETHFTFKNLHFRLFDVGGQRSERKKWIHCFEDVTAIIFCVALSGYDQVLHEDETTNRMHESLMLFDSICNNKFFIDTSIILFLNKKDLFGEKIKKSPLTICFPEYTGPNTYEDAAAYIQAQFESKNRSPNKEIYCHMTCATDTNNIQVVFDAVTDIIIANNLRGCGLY
# Avidin bead fluor: compound fluoresces at 488/530 nm on avidin beads; 0.38% of 220,000 active; compound fluorescence 488/530 nm, flow cytometry; stronger effect = higher value; fluorescence (KMESF) at 10 µM; in the data active = fluorescence above about 47
# RGS8-Gao reg: modulates binding of RGS8 to human Galphao; P09471; multiplexed bead flow cytometry; actives lie on both sides; response (percent of control binding), % at 10 µM; 0.34% of 220,000 active; AID 1423; in the data active = response below about 60% or above about 140%; inactive = in between;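 also: Galphao activated as the GDP aluminium fluoride complex binding bead-coupled RGS8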
# RGS4-Gao reg: human RGS4-Galphao interaction regulation | P09471 | Multiplexed bead flow cytometry, RGS4-Galphao binding; actives lie on both sides | binding response (% of control), % at 10 µM | 0.33% of 220,000 active | AID 1415; in the data active = binding response below about 49% or above about 150%; inactive = in between;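 also: fluorescent Galphao activated with aluminum fluoride binding bead-coupled RGS4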
# GSH bead fluor: GSH bead compound fluorescence profile; fluorescence (KMESF) at 10 µM; GSH beads flow cytometry, compound fluorescence 488/530 nm; stronger effect = higher value; 0.25% of 190,000 active; AID 1776; in the data active = fluorescence above about 89;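 also: glutathione beads carrying GST-tagged Bcl family fusion proteins plus one bare bead set; values are compound well signal with DMSO vehicle wells as background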
# RGS4-Gao HTS: modulates binding between human RGS4 and Galphao | shares compounds with RGS16-Gao HTS | multiplexed bead flow cytometry, RGS–Galpha-o binding | RGS4–Galpha-o binding response, % at 10 µM | 99% of 1,600 active | AID 1504;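 also: fluorescently labeled Galpha-o bound to GDP with aluminium fluoride binding biotinylated RGS beads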
# Avidin counter: counter-screen: compounds disrupting biotin binding to avidin beads. shares compounds with RGS16-Gao HTS. streptavidin beads, fluorescein-biotin binding, flow cytometry. 1,700 tested, under 10 active. inhibition, % at 10 µM. AID 1783;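 active = inhibition above 50%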;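 also: median green fluorescence of gated singlet beads compared with DMSO control wells; 0% = DMSO wells and 100% = complete loss of bead fluorescence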
# RGS8-Gao confirm: confirmation of regulators of human RGS8-Galphao interaction | shares compounds with RGS16-Gao HTS | bead-based flow cytometry RGS8-Galphao binding, fluorescence; actives lie on both sides | binding response (% of control), % at 10 µM | 3% of 1,700 active | AID 1836; in the data active = binding response below about 72% or above about 130%; inactive = in between;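 also: Galphao activated as GDP AlF4 complex before binding bead RGS8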
# RGS7-Gao confirm: confirmation of regulators of human RGS7-Galphao interaction; response (percent of control binding), % at 10 µM; 7.8% of 1,700 active; bead-based flow cytometry RGS7-Galphao binding; actives lie on both sides; AID 1837; shares compounds with RGS16-Gao HTS; in the data active = response below about 75% or above about 130%; inactive = in between;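 also: fluorescent Galphao activated with GDP and aluminum fluoride binding bead-coupled RGS7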
# RGS16-Gao single: confirmation of regulators of human RGS16-Galphao interaction. shares compounds with RGS16-Gao HTS. bead-based flow cytometry, RGS16-Galphao binding; actives lie on both sides. response (% of control binding), % at 10 µM. 4% of 1,700 active; in the data active = response below about 74% or above about 130%; inactive = in between;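 also: Galphao activated as the GDP aluminium fluoride complex binding bead-coupled RGS16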
# RGS4-Gao confirm: confirmation of regulators of human RGS4-Galphao interaction. AID 1840. 4% of 1,700 active. RGS4-Galphao binding, multiplexed bead flow cytometry; actives lie on both sides. shares compounds with RGS16-Gao HTS. binding response (% of control), % at 10 µM; in the data active = binding response below about 74% or above about 130%; inactive = in between
# RGS19-Gao single: confirmation of regulators of human RGS19-Galphao interaction. 5% of 1,700 active. shares compounds with RGS16-Gao HTS. response (percent of control binding), % at 10 µM. bead-based flow cytometry RGS19-Galphao binding; actives lie on both sides; in the data active = response below about 50% or above about 160%; inactive = in between;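 also: 100% = no compound control and 0% = blank background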
# Target sequence (P09471 whole entry, looked up): as above
# Target sequence (P49795 whole entry, looked up): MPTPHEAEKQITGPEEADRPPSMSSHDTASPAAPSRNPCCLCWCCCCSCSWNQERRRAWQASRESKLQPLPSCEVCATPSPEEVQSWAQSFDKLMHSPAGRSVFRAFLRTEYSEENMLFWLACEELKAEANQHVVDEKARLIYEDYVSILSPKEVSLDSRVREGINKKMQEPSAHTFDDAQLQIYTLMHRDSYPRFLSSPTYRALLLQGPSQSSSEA
# * hit, by the source's call; i = inactive; ? = inconclusive; · = no result given; [ ] = dose if it differs, or a comment. Unless noted, no rule for the calls is given here.
SMILES,RGS16-Gao HTS,RGS7-Gao reg,Avidin bead fluor,RGS8-Gao reg,RGS4-Gao reg,GSH bead fluor,Avidin counter,RGS8-Gao confirm,RGS7-Gao confirm,RGS16-Gao single,RGS4-Gao confirm,RGS19-Gao single,others
COc1ccc(/C=C(\NC(=O)c2ccccc2)C(=O)NNC(=O)CCN2CCOCC2)cc1,101.7,99.3,13,101.4,98.6,25,·,·,·,·,·,·,
c1ccc(Oc2cc(-c3ccccc3)ncn2)cc1,99.4,101.0,5,102.8,98.7,23,·,·,·,·,·,·,
O=C(CCn1c(=S)oc2ccccc21)Nc1cccc(O)c1,12.2*,9.9*,0,14.6*,22.2*,16,0.3,98.9,101.6,97.2,99.0,103.9,
COc1cc(OC)c(N(C)S(=O)(=O)c2cccc(C(=O)OCC(=O)c3c[nH]c4ccccc34)c2)cc1Cl,23.6*,92.2,1,75.0,89.2,13,0.1,111.2,113.8,111.9,109.0,130.3,RGS4-Gao HTS=89.2*
O=C(/C=C/c1cccnc1)c1ccc(NC(=O)c2cccc(Br)c2)cc1,100.9,100.2,5,99.2,100.7,21,·,·,·,·,·,·,
NC(N)=NC(N)=Nc1ccc(SC(F)(F)F)cc1,15.8*,96.7,2,71.6,100.9,11,-0.5,100.7,99.5,102.2,99.5,100.0,RGS4-Gao HTS=100.9*
CC1C(=O)CC(c2ccccc2)NC1c1ccccc1 (stereo unspecified),406.6*[activator],105.9,12,125.4,117.1,10,-0.6,101.3,102.7,100.0,103.5,102.2,RGS4-Gao HTS=117.1*
O=C(NCc1cccc(CNC(=O)C(=O)NCc2ccco2)c1)C(=O)NCc1ccco1,93.2,?,8,95.2,92.4,12,·,·,·,·,·,·,
CCc1ccc(-n2c(SCC(=O)N3Cc4ccccc4CC3C(=O)O)nnc2-c2ccncc2)cc1 (stereo unspecified),98.0,?,3,99.5,101.2,·,·,·,·,·,·,·,
COc1ccccc1-n1c(SCC(N)=O)nnc1-c1ccc(S(=O)(=O)N2CCCCC2)cc1,96.8,98.2,4,100.2,96.6,29,·,·,·,·,·,·,
CCN(CC)CCN1C(=O)C(=O)/C(=C(/O)c2c(C)[nH]c(C(=O)OC)c2C)C1c1cccs1 (stereo unspecified),99.5,99.3,8,102.7,98.2,10,·,·,·,·,·,·,
CCOC(=O)c1sc(NC(=O)CSc2nnc(Cc3ccccc3)o2)c(C#N)c1C,18.7*,135.3,17,75.2,101.3,32,-1.0,69.5*,143.4*[activator],50.7*,93.8,32.5*,RGS4-Gao HTS=101.3*
NC(=O)c1nc(-c2cccs2)nc2c1[nH]c(=O)n2-c1ccc(F)cc1,95.8,94.8,9,98.8,94.3,8,·,·,·,·,·,·,
O=C(CCC(=O)Nc1ccc(Cl)cc1Cl)NNC(=O)[C@@H]1CCCC[C@@H]1C(=O)O,184.6*[activator],107.0,5,127.9,107.7,11,1.0,101.4,105.0,102.7,102.6,100.5,RGS4-Gao HTS=107.7*
CC(=O)c1cc(C#N)c(SCC(=O)OC(C)(C)C)nc1C,108.6,183.1*[activator],138*,102.8,116.5,26,0.6,97.1,97.2,95.9,99.2,86.0,RGS4-Gao HTS=116.5*
CN(C1CCCCC1)S(=O)(=O)c1ccc(-c2ccccn2)s1,97.6,?,6,98.9,99.2,·,·,·,·,·,·,·,
COc1cc(NC(=O)CS(=O)(=O)c2ccc(C)cc2)cc(OC)c1OC,100.7,101.1,15,99.7,101.7,33,·,·,·,·,·,·,
CCC12CN3CCN(CC(C3)/C1=N\NC(=O)c1ccc(Cl)cc1)C2,94.2,90.5,6,97.2,98.5,12,·,·,·,·,·,·,
COC(=O)C1=C(C)N=c2s/c(=C3\C(=O)Nc4ccccc43)c(=O)n2C1c1ccccc1 (stereo unspecified),178.8*[activator],113.8,5,120.5,118.4,20,-0.5,102.3,102.5,103.6,100.4,94.3,RGS4-Gao HTS=118.4*
Clc1ccc(-n2nnc(-c3cccnc3)n2)cc1Cl,46.0,43.3*,2,53.2*,46.8*,17,1.9,104.4,96.4,103.3,96.6,97.3,
CCOc1ccccc1N1CCN(C(=O)CC(C)C)CC1,103.4,94.2,15,100.9,99.5,11,·,·,·,·,·,·,
Cc1cc(Oc2ccccc2)nc(-c2ccccc2)n1,103.8,99.6,12,104.0,104.7,38,·,·,·,·,·,·,
COc1ccccc1NC(=O)C1=C(C)NC(=O)NC1c1cc(C)cs1 (stereo unspecified),165.4,189.0*[activator],11,166.9*[activator],201.5*[activator],27,1.9,98.8,95.1,95.8,98.6,88.2,
COc1ccccc1N1CCN(C(c2cccs2)C(C)NC(=O)c2ccco2)CC1 (stereo unspecified),97.6,?,6,95.6,94.0,·,·,·,·,·,·,·,
Cn1c(NC(=O)COc2ccccc2)cc(=O)n(C)c1=O,95.2,97.5,13,101.0,96.2,25,·,·,·,·,·,·,
SMILES,RGS16-Gao HTS,RGS7-Gao reg,Avidin bead fluor,RGS8-Gao reg,RGS4-Gao reg,GSH bead fluor,Avidin counter,RGS8-Gao confirm,RGS7-Gao confirm,RGS16-Gao single,RGS4-Gao confirm,RGS19-Gao single,others
CCN(CC)c1ccc2cc(-c3nnc(-c4ccccc4)o3)c(=O)oc2c1,95.7,98.6,8,99.3,96.2,34,·,·,·,·,·,·,
CCOC(=O)C1=C(C)N(CCCCCC(=O)O)C(=O)NC1c1ccccc1OC(=O)c1cccs1 (stereo unspecified),99.7,101.3,13,102.0,102.9,20,·,·,·,·,·,·,
N=c1oc2ccc3ccccc3c2cc1C(N)=S,104.6,99.3,11,101.1,99.5,9,·,·,·,·,·,·,
C=CCN(CC(=O)NCc1ccccc1)C(=O)c1csnn1,·,·,·,·,·,49,1.4,99.8,99.8,99.2,100.0,91.2,
Cc1ccc(-n2c(Cn3c(C)nc4ccccc43)n[nH]c2=S)cc1,-1.4*,84.1,1,64.7,85.7,6,-0.5,95.7,101.5,90.4,99.4,100.6,RGS4-Gao HTS=85.7*
COCc1nnc(NC(=O)c2ccc(NC(C)=O)cc2)s1,50.2,53.2,3,63.9,45.9*,67,-2.3,103.7,100.3,108.0,100.3,81.3,
CCOC(=O)c1nc(Nc2cc(C)cc(C)c2)c2ccccc2n1,99.7,99.7,11,98.4,96.3,15,·,·,·,·,·,·,
CCOC(=O)CC(NCc1ccc(OC)c(OCC)c1)c1ccc(C)cc1 (stereo unspecified),97.1,93.4,6,98.0,98.5,12,·,·,·,·,·,·,
CCOC(=O)C(C)Oc1ccc(NC(=O)C(Cl)Cl)cc1 (stereo unspecified),100.5,?,7,99.9,101.0,·,·,·,·,·,·,·,
